In PubChem BioAssay AID1159580 (chemical genetic matrix, 2015):
Values joined by “and” are separate entries in the source; they are usually repeats but may differ in a detail not shown here. Equal values may be shown once. About 2,000 (36%) of roughly 5,500 compounds were called active. Not shown: some 18% with an inconclusive outcome. Rule as the data show it: active = normalized growth mostly below about 0.91 (no sharp cut-off); inconclusive = no clear call, values can overlap the other calls; inactive = mostly above about 0.92. Some of the results follow.

Assay: chemical genetic growth profiling, strain panel (AID 1159580);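 also: tested at 20 µM; growth read once vehicle control cultures reached saturation at 30 °C; 1 = growth at the plate median or of vehicle wells; lower values mean less growth of the strain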
Details: S. cerevisiae deletion strains, growth OD

Measured: normalized growth

CC(=O)[C@H]1CCC2C3C[C@H](C)C4=CC(=O)CC[C@]4(C)C3[C@@H](O)C[C@@]21C (stereo partly drawn)
inactive: locus YAL021C, strain ccr4, active compounds read low 0.988 | locus YAL026C, strain drs2, active compounds read low 0.989 | locus YAL030W, strain snc1, active compounds read low 0.986 | locus YBL061C, strain skt5, active compounds read low 0.988 | locus YBR009C, strain hhf1, active compounds read low 1 | locus YBR021W, strain FUR4, active compounds read low 0.979 | locus YBR023C, strain chs3, active compounds read low 0.983 | locus YBR171W, strain sec66, active compounds read low 0.973 | locus YBR229C, strain ROT2, active compounds read low 0.994 | locus YBR231C, strain swc5, active compounds read low 0.994 | locus YBR279W, strain paf1, active compounds read low 0.99 | locus YCL011C, strain gbp2, active compounds read low 0.964 | locus YCL016C, strain dcc1, active compounds read low 0.953 | locus YCL029C, strain bik1, active compounds read low 0.983 | locus YCL061C, strain MRC1, active compounds read low 0.989 | locus YCL069W, strain vba3, active compounds read low 0.983 | locus YCR088W, strain abp1, active compounds read low 0.98 | locus YDL005C, strain med2, active compounds read low 0.984 | locus YDL035C, strain GPR1, active compounds read low 1.02 | locus YDL040C, strain nat1, active compounds read low 0.987 | locus YDL074C, strain BRE1, active compounds read low 0.98 | locus YDL101C, strain DUN1, active compounds read low 0.993 | locus YDL134C, strain PPH21, active compounds read low 1.01 | locus YDL185W, strain tfp1, active compounds read low 0.965 | locus YDL192W, strain arf1, active compounds read low 0.981 | locus YDR001C, strain nth1, active compounds read low 0.977 | locus YDR069C, strain doa4, active compounds read low 1.02 | locus YDR101C, strain arx1, active compounds read low 0.989 | locus YDR137W, strain rgp1, active compounds read low 0.921 | locus YDR159W, strain sac3, active compounds read low 1.01 | locus YDR162C, strain NBP2, active compounds read low 0.99 | locus YDR195W, strain ref2 0.997 | locus YDR297W, strain sur2, active compounds read low 0.985 | locus YDR318W, strain mcm21, active compounds read low 0.988 | locus YDR334W, strain swr1, active compounds read low 0.963 | locus YDR335W, strain msn5, active compounds read low 0.984 | locus YDR388W, active compounds read low 0.986 | locus YDR392W, strain spt3, active compounds read low 0.897 | locus YDR502C, strain sam2, active compounds read low 0.978 | locus YEL003W, strain gim4, active compounds read low 1 | locus YEL037C, strain rad23, active compounds read low 0.975 | locus YEL061C, strain CIN8 (second series), active compounds read low 0.977 | locus YEL061C, strain CIN8, active compounds read low 0.99 | locus YER015W, strain faa2, active compounds read low 0.992 | locus YER016W, strain bim1, active compounds read low 0.996 | locus YER110C, active compounds read low 0.969 | locus YER111C, strain swi4, active compounds read low 0.982 | locus YER155C, strain BEM2 (second series), active compounds read low 1 | locus YER155C, strain BEM2, active compounds read low 0.991 | locus YER167W, strain BCK2, active compounds read low 0.986 | locus YFR010W, strain ubp6, active compounds read low 0.986 | locus YGL078C, strain dbp3, active compounds read low 0.991 | locus YGL086W, strain mad1, active compounds read low 1.01 | locus YGL167C, strain pmr1, active compounds read low 0.971 | locus YGL173C, strain kem1, active compounds read low 0.995 | locus YGL227W, strain vid30, active compounds read low 0.978 | locus YGL240W, strain doc1, active compounds read low 1.02 | locus YGL248W, strain PDE1, active compounds read low 0.984 | locus YGL253W, strain hxk2, active compounds read low 0.976 | locus YGR135W, strain pre9, active compounds read low 0.939 | locus YGR252W, strain gcn5, active compounds read low 1.06 | locus YHR013C, strain ard1, active compounds read low 0.945 | locus YHR027C, strain rpn1, active compounds read low 0.98 | locus YHR030C, strain SLT2, active compounds read low 0.996 and 0.986 | locus YHR079C, strain IRE1 (second series), active compounds read low 0.98 | locus YHR079C, strain IRE1, active compounds read low 0.966 | locus YHR094C, strain hxt1, active compounds read low 0.984 | locus YHR129C, strain ARP1, active compounds read low 0.995 | locus YHR142W, strain chs7, active compounds read low 0.95 | locus YHR200W, strain rpn10, active compounds read low 0.981 | locus YIL066C, strain RNR3, active compounds read low 0.993 | locus YIL073C, strain SPO22, active compounds read low 0.899 | locus YIL125W, strain kgd1, active compounds read low 0.996 | locus YIR030C, strain dcg1, active compounds read low 0.975 | locus YJL092W, strain hpr5, active compounds read low 0.977 | locus YJL095W, strain BCK1 (second series), active compounds read low 0.982 | locus YJL095W, strain BCK1, active compounds read low 0.969 and 0.976 | locus YJL115W, strain asf1, active compounds read low 0.973 | locus YJL129C, strain trk1, active compounds read low 0.959 | locus YJL134W, strain LCB3, active compounds read low 0.99 | locus YJL154C, strain vps35, active compounds read low 0.972 | locus YJL164C, strain tpk1, active compounds read low 0.997 | locus YJL166W, strain qcr8, active compounds read low 0.979 | locus YJL168C, strain set2, active compounds read low 0.994 | locus YJL187C, strain SWE1 (second series), active compounds read low 0.993 | locus YJL187C, strain SWE1, active compounds read low 0.985 | locus YJR043C, strain POL32, active compounds read low 1.03 | locus YJR066W, strain TOR1, active compounds read low 0.925
